Measurements: PubChem BioAssay (NCI)
About 79,000 compounds went through this panel and 15% of them were active in at least one assay; those are over-represented in the sample as a whole. Activity calls are given as the source filed them. Cut-off read from the data, not from the text of the source: active = growth inhibition above about 70%; inactive = the rest.

Columns and labels:
[1] = NCI Yeast Anticancer Drug Screen. Data for the rad52 strain (AID 147);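 note: 0% = growth of vehicle-treated control cultures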; conditions: S. cerevisiae rad52 mutant growth inhibition, active compounds read high
Method in brief: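 Vehicle-treated cultures served as the reference for growth inhibition of compound-exposed yeast bearing a DNA repair mutation.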

[2] = NCI Yeast Anticancer Drug Screen. Data for the wt1 strain (AID 149);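 note: 0% = growth of vehicle-treated wt1 cultures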; conditions: S. cerevisiae wt1 strain (SPY 50644) growth inhibition, active compounds read high
Method in brief: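 Vehicle-normalised growth inhibition; strain wt1; compound exposure.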

[3] = NCI Yeast Anticancer Drug Screen. Data for the mgt1 strain (AID 153); conditions: S. cerevisiae mgt1 mutant growth inhibition, active compounds read high
Method in brief: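 mgt1 strain exposed; growth vs vehicle control recorded as inhibition.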

[4] = NCI Yeast Anticancer Drug Screen. Data for the rad50 strain (AID 155);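 note: 0% = growth of vehicle-only cultures of the same strain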; conditions: S. cerevisiae rad50 strain growth inhibition, active compounds read high
Method in brief: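 A DNA repair-deficient yeast mutant serves as the test organism; compound-induced growth inhibition is calculated against vehicle-treated cells.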

[5] = NCI Yeast Anticancer Drug Screen. Data for the mec2-1 strain (AID 157); conditions: S. cerevisiae mec2-1 strain, active compounds read high
Method in brief: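 Vehicle-treated cultures served as reference for growth inhibition of compound-exposed mec2-1 yeast.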

[6] = NCI Yeast Anticancer Drug Screen. Data for the sgs1 mgt1 strain (AID 161);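 note: 0% = growth of cultures given vehicle only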; conditions: S. cerevisiae sgs1 mgt1 strain, active compounds read high
Method in brief: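 Test agents were incubated with a DNA-repair-mutant yeast strain. Growth was then read and compared against vehicle-treated controls.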

[7] = NCI Yeast Anticancer Drug Screen. Data for the CLN2oe strain (AID 163);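 note: 0% = growth of vehicle-only control cultures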; conditions: S. cerevisiae CLN2oe strain, active compounds read high
Method in brief: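 Inhibition relative to vehicle-treated yeast is reported. Cells: strain with genetic alteration in cell-cycle control, grown with compound.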

[8] = NCI Yeast Anticancer Drug Screen. Data for the cln2 rad14 strain (AID 165);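 note: 0% = growth equal to vehicle treated cultures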; conditions: S. cerevisiae cln2 rad14 strain, active compounds read high
Method in brief: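 Each compound was tested on cln2 rad14 yeast. Inhibition of growth was calculated against vehicle-exposed controls.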

[9] = NCI Yeast Anticancer Drug Screen. Data for the bub3 strain (AID 167); conditions: S. cerevisiae bub3 mutant strain, active compounds read high
Method in brief: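 Inhibition values come from growth of compound-treated mutant yeast normalised to vehicle-treated controls.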

[10] = NCI Yeast Anticancer Drug Screen. Data for the wt2 strain (AID 169);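 note: 0% = growth of vehicle-treated yeast cultures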; conditions: S. cerevisiae wt2 strain growth inhibition, active compounds read high
Method in brief: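 Inhibition of yeast growth was determined after compound treatment, normalised to controls receiving only vehicle.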

[11] = NCI Yeast Anticancer Drug Screen. Data for the mlh1 strain (AID 171);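 note: 0% = growth of vehicle-treated control cultures of the same strain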; conditions: S. cerevisiae mlh1 strain growth inhibition, active compounds read high
Method in brief: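 Vehicle-normalised growth inhibition of a repair- or checkpoint-altered yeast strain following compound treatment.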

[12] = NCI Yeast Anticancer Drug Screen. Data for the sgs1 strain (AID 173);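 note: 0% = growth of vehicle-only control cultures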; conditions: S. cerevisiae sgs1 mutant, active compounds read high
Method in brief: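 Screen format: yeast with repair or checkpoint alterations, compound exposure, growth read relative to vehicle.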

[13] = NCI Yeast Anticancer Drug Screen. Data for the mlh1 rad18 strain (AID 175); conditions: S. cerevisiae mlh1 rad18 strain growth inhibition, active compounds read high
Method in brief: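 Vehicle-treated cultures served as the reference for growth inhibition in a yeast strain carrying DNA damage repair alterations exposed to each compound.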

[14] = NCI Yeast Anticancer Drug Screen. Data for the rad18 strain (AID 177); conditions: S. cerevisiae rad18 mutant growth inhibition, active compounds read high
Method in brief: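 Test articles were incubated with altered yeast defective in DNA damage repair. Results are given as inhibition of growth versus vehicle.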

[15] = NCI Yeast Anticancer Drug Screen. Data for the rad14 strain (AID 159);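 note: 0% = growth of vehicle-treated control cultures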; conditions: S. cerevisiae rad14 strain growth inhibition, active compounds read high
Method in brief: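 Vehicle-treated cultures served as the baseline for growth inhibition of a DNA repair-mutant yeast strain exposed to each compound.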

[16] = at 5.0 µM (retest, dose inferred, filed as 0.5)
[17] = at 50.0 µM (retest, dose inferred, filed as 5.0)

Measured: growth inhibition

CC(/C=C/c1ccc2c(c1)OCO2)[N+](=O)[O-] (stereo unspecified)
inactive: [1]; at 1.2 µM 40% | [2]; at 1.2 µM 8% | [3]; at 1.2 µM 1% | [3]; at 3.7 µM 16% | [4]; at 1.2 µM 33% | [5]; at 1.2 µM 4% | [5]; at 3.7 µM 30% | [5]; [16] 2% | [6]; [16] 62% | [7]; at 1.2 µM -1% | [7]; at 3.7 µM 37% | [8]; [16] -13% | [9]; at 1.2 µM 23% | [9]; at 3.7 µM 69% | [9]; [16] 46% | [10]; at 1.2 µM 10% | [11]; at 1.2 µM -2% | [11]; at 3.7 µM 64% | [12]; at 1.2 µM 30% | [13]; [16] 66% | [14]; at 1.2 µM 10% | [14]; at 3.7 µM 58%
active: [1]; at 3.7 µM 93% | [1]; at 11.0 µM 99% | [1]; at 33.0 µM 99% | [1]; at 100.0 µM 99% | [2]; at 3.7 µM 71% | [2]; at 11.0 µM 99% | [2]; at 33.0 µM 100% | [2]; at 100.0 µM 99% | [3]; at 11.0 µM 99% | [3]; at 33.0 µM 99% | [3]; at 100.0 µM 99% | [4]; at 3.7 µM 86% | [4]; [16] 86% | [4]; at 11.0 µM 99% | [4]; at 33.0 µM 99% | [4]; [17] 97% | [4]; at 50.0 µM 99.6% | [4]; at 100.0 µM 99% | [5]; at 11.0 µM 100% | [5]; at 33.0 µM 99% | [5]; [17] 99% | [5]; at 50.0 µM 99.7% | [5]; at 100.0 µM 99% | [6]; [17] 98% | [6]; at 50.0 µM 99.5% | [7]; at 11.0 µM 99% | [7]; at 33.0 µM 99% | [7]; at 100.0 µM 99% | [8]; [17] 98% | [8]; at 50.0 µM 99.2% | [9]; at 11.0 µM 99% | [9]; at 33.0 µM 99% | [9]; [17] 98% | [9]; at 50.0 µM 99% | [9]; at 100.0 µM 98% | [10]; at 3.7 µM 97% | [10]; at 11.0 µM 100% | [10]; at 33.0 µM 100% | [10]; at 100.0 µM 100% | [11]; at 11.0 µM 99% | [11]; at 33.0 µM 99% | [11]; at 100.0 µM 99% | [12]; at 3.7 µM 82% | [12]; at 11.0 µM 99% | [12]; at 33.0 µM 99% | [12]; at 100.0 µM 99% | [13]; [17] 98% | [13]; at 50.0 µM 99.4% | [14]; at 11.0 µM 99% | [14]; at 33.0 µM 99% | [14]; at 100.0 µM 99%

CC(C)NC(=O)OCc1c(COC(=O)NC(C)C)c(-c2ccc(Cl)c(Cl)c2)n2c1CCC2
active: [3]; at 100.0 µM 76% | [15]; at 100.0 µM 84% | [6]; [17] 72% | [9]; [17] 79% | [11]; at 100.0 µM 76% | [12]; at 100.0 µM 80% | [14]; at 100.0 µM 84%
inactive: [1]; at 1.2 µM -38% | [1]; at 3.7 µM -28% | [1]; at 11.0 µM -19% | [1]; at 33.0 µM 1% | [1]; at 100.0 µM 68% | [2]; at 1.2 µM -38% | [2]; at 3.7 µM -34% | [2]; at 11.0 µM -45% | [2]; at 33.0 µM -32% | [2]; at 100.0 µM 30% | [3]; at 1.2 µM -60% | [3]; at 3.7 µM -48% | [3]; at 11.0 µM -59% | [3]; at 33.0 µM -39% | [4]; at 1.2 µM -35% | [4]; at 3.7 µM -29% | [4]; [16] 8% | [4]; at 11.0 µM -24% | [4]; at 33.0 µM 1% | [4]; [17] 44% | [4]; at 50.0 µM 58.6% | [4]; at 100.0 µM 63% | [5]; at 1.2 µM -71% | [5]; at 3.7 µM -61% | [5]; [16] -1% | [5]; at 11.0 µM -56% | [5]; at 33.0 µM -53% | [5]; [17] 8% | [5]; at 50.0 µM 47.6% | [5]; at 100.0 µM 47% | [15]; at 1.2 µM -33% | [15]; at 3.7 µM -26% | [15]; at 11.0 µM -30% | [15]; at 33.0 µM 10% | [6]; [16] 9% | [6]; at 50.0 µM 23% | [7]; at 1.2 µM 4% | [7]; at 3.7 µM 0% | [7]; at 11.0 µM 4% | [7]; at 33.0 µM 11% | [7]; at 100.0 µM 32% | [8]; [16] 23% | [8]; [17] 24% | [8]; at 50.0 µM 3.3% | [9]; at 1.2 µM -65% | [9]; at 3.7 µM -66% | [9]; [16] 18% | [9]; at 11.0 µM -69% | [9]; at 33.0 µM -34% | [9]; at 50.0 µM 17.4% | [9]; at 100.0 µM 63% | [10]; at 1.2 µM -31% | [10]; at 3.7 µM -21% | [10]; at 11.0 µM -31% | [10]; at 33.0 µM -36% | [10]; at 100.0 µM 26% | [11]; at 1.2 µM -44% | [11]; at 3.7 µM -71% | [11]; at 11.0 µM -69% | [11]; at 33.0 µM -40% | [12]; at 1.2 µM -21% | [12]; at 3.7 µM -17% | [12]; at 11.0 µM -1% | [12]; at 33.0 µM 12% | [13]; [16] 13% | [13]; [17] 68% | [13]; at 50.0 µM 69.2% | [14]; at 1.2 µM -17% | [14]; at 3.7 µM 2% | [14]; at 11.0 µM 1% | [14]; at 33.0 µM 34%
